Unmarked numbers belong to inactive results. The rule behind the calls is not given here.
Target: Bifunctional epoxide hydrolase 2 (Homo sapiens) (UniProt P34913)
Test: sEH inhibitor concentration-response potency, dose response, biochemical, human sEH, fluorescence, Infinite200 (AID 1026)
Details: recombinant human sEH, fluorogenic substrate, at 0.2 µM, stronger effect = higher value

Chain of Bifunctional epoxide hydrolase 2 (Homo sapiens) (P34913 whole entry, looked up): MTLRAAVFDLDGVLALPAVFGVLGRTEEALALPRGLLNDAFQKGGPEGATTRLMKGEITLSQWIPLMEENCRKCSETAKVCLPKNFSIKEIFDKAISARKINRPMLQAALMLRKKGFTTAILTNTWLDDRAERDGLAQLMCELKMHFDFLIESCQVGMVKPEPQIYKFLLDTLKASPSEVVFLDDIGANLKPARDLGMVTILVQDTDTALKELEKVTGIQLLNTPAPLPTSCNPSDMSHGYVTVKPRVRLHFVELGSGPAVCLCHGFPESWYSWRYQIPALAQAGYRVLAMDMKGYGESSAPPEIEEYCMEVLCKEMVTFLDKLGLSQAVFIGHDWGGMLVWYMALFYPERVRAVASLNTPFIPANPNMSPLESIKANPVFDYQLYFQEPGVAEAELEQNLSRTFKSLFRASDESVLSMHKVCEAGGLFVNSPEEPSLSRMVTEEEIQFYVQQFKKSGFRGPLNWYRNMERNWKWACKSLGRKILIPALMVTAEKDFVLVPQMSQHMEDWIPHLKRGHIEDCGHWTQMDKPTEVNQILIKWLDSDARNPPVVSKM

Row | Compound | inhibition
1 | Cc1ccccc1C(=O)N1CCN(c2ccc(NC(=O)CSc3ccc(Cl)cc3)cc2)CC1 | 60.1%
2 | COc1ccc(NC(=O)N2CCCC(c3nc(-c4ccc(C(C)C)cc4)no3)C2)cc1 (stereo not drawn) | 64.5%
3 | O=C(N/N=C\c1ccc(Cl)s1)c1cccs1 | 74%
4 | CCN(CCNC(=O)Nc1ccc(Cl)cc1)c1ccccc1 | 39.1%
5 | O=C(Nc1ccc(Cl)c(C(F)(F)F)c1)C1CCCN(S(=O)(=O)c2cnc[nH]2)C1 (stereo not drawn) | 72.5%
6 | Cc1cc(N2CCCC(C(=O)Nc3ccc4c(c3)CCC4)C2)n2ncnc2n1 (stereo not drawn) | 50.2%
7 | Cc1ccc(S(=O)(=O)N2CCCC(C(=O)NCCC3=CCCCC3)C2)cc1 (stereo not drawn) | 35.1%
8 | CC(NC(=O)CSc1nnc(-c2cccc(S(=O)(=O)N3CCCCC3)c2)o1)C12CC3CC(CC(C3)C1)C2 (stereo not drawn) | 66%
9 | O=C(NC1CCCCCCC1)C1CCN(S(=O)(=O)N2CCC3(CC2)OCCO3)CC1 | 49.5%
10 | O=C(/C=C/c1cc2c(cc1Br)OCO2)NCc1ccc(Cl)cc1 | 60.5%
11 | Cc1cc2nc(-c3ccc(SCC(=O)N4CCN(C(=O)c5ccco5)CC4)nc3)[nH]c2cc1C | 48%
12 | CCc1ccc(/C=N/NC(=O)c2ccc(OC3CCCC3)cc2)s1 | 65.8%
13 | Cc1nn(Cc2ccccc2Cl)c(C)c1NC(=O)NC12CC3CC(CC(C3)C1)C2 | 66%
14 | CCN(CCCNC(=O)CCCCn1c(=O)[nH]c2ccccc2c1=O)c1ccccc1 | 38.1%
15 | COc1ccc(OC)c(/C=N/NC(=O)c2csc3ccccc23)c1 | 51.1%
16 | O=C(Nc1ccc(N2CCOCC2)cc1)Nc1ccc(Cl)c(Cl)c1 | 40%
17 | COc1ccc(CNC(=O)C2CCC(CNS(=O)(=O)c3cccc4nsnc34)CC2)cc1 (stereo not drawn) | 74.4%
18 | CCCOc1cccc(/C=N/NC(=O)c2csc(C)c2C)c1 | 49.7%
19 | O=C(Nc1cnn(Cc2ccccc2)c1)NC12CC3CC(CC(C3)C1)C2 | 59.3%
20 | O=C(NC12CC3CC(CC(C3)C1)C2)N1CCC(O)(c2ccc3c(c2)OCO3)CC1 | 46%
21 | O=C(NC1CCCCC1)N1CCCC(c2nc(-c3cccs3)no2)C1 (stereo not drawn) | 65.8%
22 | NS(=O)(=O)c1ccc(CNC(=O)/C=C/c2c(Cl)cccc2Cl)cc1 | 51.6%
23 | CCc1cccc(NC(=O)NC2CCCCC2)c1 | 70.5%
